Drawing on PubChem BioAssay (EPA / NIEHS), this text covers outcome and AC50 for seven compounds.

As a reminder, the AC50 is the midpoint of the concentration-response curve, whichever way the signal moves.

Assay [1] is described as follows: ATG_NFI_CIS: Attagene CIS-FACTORIAL HepG2 Assay for human Nuclear Factor I (NFI) (AID 2282989). As to conditions: HepG2 cis-regulatory reporter, NFI response element transcription; actives raise or lower the signal. The procedure, abridged:
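Reporter transcription driven by endogenous transcription factors in HepG2 cells; 24 h treatment. Quantitation by labelled RT-PCR fragments on capillary electrophoresis, gain- or loss-of-signal relative to DMSO.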

The target of assay [2] is Myc proto-oncogene protein (Homo sapiens) (UniProt P01106). Nature of the assay: ATG_Myc_CIS: Attagene CIS-FACTORIAL HepG2 Assay for human Myelocytomatosis (Myc) Proto-Oncogene Transcription Factor (AID 2282990). As to conditions: HepG2, Attagene cis-reporter transcription factor activity; actives raise or lower the signal. The procedure, abridged: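 DMSO-normalised, bidirectionally fitted reporter mRNA signal. HepG2 cells transfected with cis reporter constructs, treated 24 h; transcripts detected by RT-PCR, 6-FAM primer extension and CE.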

Assay [3] can be described thus: ATG_NF_kB_CIS: Attagene CIS-FACTORIAL HepG2 Assay for human Nuclear Factor Kappa B (NF-kB) (AID 2282991). As to conditions: HepG2 Attagene cis-factorial NF-kB reporter mRNA; actives raise or lower the signal. The procedure, abridged: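 Fluorescence of labelled RT-PCR products separated by capillary electrophoresis gives reporter mRNA levels from transfected HepG2 cells exposed 24 h; values are fitted in both directions relative to DMSO.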

Assay [4] in a line: ATG_NRF2_ARE_CIS: Attagene CIS-FACTORIAL HepG2 Assay for human Nuclear Factor Erythroid 2 Related Factor 2 (NFR2) response to Antioxidant Response Elements (ARE) (AID 2282992). As to conditions: HepG2 Attagene ARE/NRF2 reporter, transcription factor activity; actives raise or lower the signal. The procedure, abridged:
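HepG2 cells transiently transfected with multiplexed cis-element reporter constructs, 24 h after chemical dosing; reporter mRNA quantified by RT-PCR, fluorescent primer extension, HpaI digestion and capillary electrophoresis. Bidirectional fit relative to DMSO.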

A short description of assay [5]: ATG_Oct_MLP_CIS: Attagene CIS-FACTORIAL HepG2 Assay for human Octamer-Binding Transcription Factor (Oct) (AID 2282993). As to conditions: HepG2 Attagene cis-factorial Oct reporter, mRNA; actives raise or lower the signal. The procedure, abridged: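 Transfected HepG2 cells, 24 h treatment. Reporter mRNA quantified by RT-PCR–capillary electrophoresis; bidirectional fitting against DMSO.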

For assay [6], the target named is Nuclear receptor subfamily 1 group I member 2 (Homo sapiens) (UniProt O75469). Nature of the assay: ATG_PXR_TRANS: Attagene TRANS-FACTORIAL HepG2 Assay for human Pregnane X Receptor (PXR) (AID 2283008; active = hit-call score of the fitted dose curve at least 0.9, where 1 is the maximum). The method in brief: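 HepG2 cells transiently transfected with GAL4-UAS reporter units and PXR-Gal4 chimera, exposed 24 h. Reporter mRNA quantified by RT-PCR, fluorescent labelling, HpaI digestion and capillary electrophoresis; gain of signal vs DMSO.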

Assay [7] addresses Cellular tumor antigen p53 (Homo sapiens) (UniProt P04637). Nature of the assay: ATG_p53_CIS: Attagene CIS-FACTORIAL HepG2 Assay for human p53 Transcription Factor (AID 2282994). As to conditions: HepG2 p53 cis-element reporter, Attagene mRNA; actives raise or lower the signal. The method in brief: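 HepG2 cells transiently transfected with cis-regulated multiple reporter transcription units, dosed 24 h. Reporter mRNA measured by RT-PCR, 6-FAM primer extension, HpaI digestion and capillary electrophoresis; bidirectional fit relative to DMSO.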

The target of assay [8] is Peroxisome proliferator-activated receptor gamma (Homo sapiens) (UniProt P37231). Nature of the assay: ATG_PPARg_TRANS: Attagene TRANS-FACTORIAL HepG2 Assay for human Peroxisome Proliferator-activated Receptor-gamma (PPARg) (AID 2283007; active = hit-call score of the fitted dose curve at least 0.9, where 1 is the maximum). The procedure, abridged: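 Twenty-four hours after chemical dosing of transiently transfected HepG2 cells, isolated RNA was converted to cDNA, reporter sequences amplified and 6-FAM-labelled, then HpaI-digested and analysed by capillary electrophoresis. Signal increase against DMSO was fitted.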

Assay [9] addresses human RAR-related Orphan Receptor gamma (RORg), RORC (gene 6097) (UniProt P51449). Nature of the assay: ATG_RORg_TRANS: Attagene TRANS-FACTORIAL HepG2 Assay for human RAR-related Orphan Receptor gamma (RORg) (AID 2283011; active = hit-call score of the fitted dose curve at least 0.9, where 1 is the maximum). The method in brief: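 Transient MRTU transfection of HepG2 (TRANS format, exogenous NR-Gal4 chimera). 24 h dosing. Total RNA → oligo(dT) RT → PCR → 6-FAM labelling → HpaI cut → CE. Gain vs DMSO.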

Assay [10] concerns the target human Peroxisome Proliferator-activated Receptor alpha (PPARa), PPARA (gene 5465) (UniProt Q07869). Nature of the assay: ATG_PPARa_TRANS: Attagene TRANS-FACTORIAL HepG2 Assay for human Peroxisome Proliferator-activated Receptor alpha (PPARa) (AID 2283001; active = hit-call score of the fitted dose curve at least 0.9, where 1 is the maximum;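 as to AC50: potency for gain of reporter signal over DMSO so agonist or activator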). The procedure, abridged:
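HepG2 cells transiently transfected with multiplexed GAL4-UAS reporter units and chimeric NR-Gal4 constructs were dosed for 24 h. Reporter mRNA was measured by RT-PCR with fluorescent labelling and capillary electrophoresis; gain of signal fitted against DMSO.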

Assay [11] addresses human Peroxisome Proliferator-activated Receptor delta (PPARd), PPARD (gene 5467) (UniProt Q03181). Nature of the assay: ATG_PPARd_TRANS: Attagene TRANS-FACTORIAL HepG2 Assay for human Peroxisome Proliferator-activated Receptor delta (PPARd) (AID 2283002; active = hit-call score of the fitted dose curve at least 0.9, where 1 is the maximum). The method in brief: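 Measured quantity: GAL4-UAS reporter transcript induction in HepG2 after 24 h chemical dosing, with NR-Gal4 chimeras supplied by transient transfection. Detection by RT-PCR and capillary electrophoresis; upward fit against DMSO.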

Assay [12] has as its target human RAR-related Orphan Receptor beta (RORb), RORB (gene 6096) (UniProt Q92753). Nature of the assay: ATG_RORb_TRANS: Attagene TRANS-FACTORIAL HepG2 Assay for human RAR-related Orphan Receptor beta (RORb) (AID 2283010; active = hit-call score of the fitted dose curve at least 0.9, where 1 is the maximum). The method in brief: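 HepG2 cells were transiently transfected with multiplexed GAL4-UAS reporter units expressing chimeric nuclear receptor–GAL4 proteins, then dosed for 24 h. Reporter mRNA was quantified by RT-PCR with fluorescent labelling and capillary electrophoresis; gain of signal was fitted relative to DMSO.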

Assay [13] addresses human Retinoic Acid Receptor gamma (RARg), RARG (gene 5916) (UniProt P13631). Nature of the assay: ATG_RARg_TRANS: Attagene TRANS-FACTORIAL HepG2 Assay for human Retinoic Acid Receptor gamma (RARg) (AID 2283009; active = hit-call score of the fitted dose curve at least 0.9, where 1 is the maximum). The method in brief: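 HepG2 cells transiently transfected with multiplexed reporter units expressing chimeric RARg-GAL4 and GAL4-UAS-driven reporters; 24 h compound exposure. Reporter mRNA quantified by RT-PCR with fluorescent labelling and capillary electrophoresis; gain-of-signal fitted relative to DMSO baseline.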

Assay [14] can be described thus: BSK_3C_uPAR: BioMAP Diversity Plus: 3C Assay for Urokinase-type plasminogen activator receptor (uPAR) Biomarker Activity (AID 2282998). As to conditions: BioMAP 3C HUVEC, uPAR biomarker ELISA; actives raise or lower the signal. The method in brief:
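Readout: ELISA for surface uPAR. System: human umbilical vein endothelial primary cells, 24 h after chemical exposure. Analysis: bidirectional fit, DMSO baseline.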

Assay [15] is described as follows: BSK_3C_VCAM1: BioMAP Diversity Plus: 3C Assay for Vascular cell adhesion molecule 1 (VCAM1) Biomarker Activity (AID 2282999). As to conditions: BioMAP 3C HUVEC, VCAM1 ELISA, cytokine-stimulated; actives raise or lower the signal. The method in brief:
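Human umbilical vein endothelial cells were dosed with compound for 24 h, after which cell-surface VCAM-1 was quantified by ELISA. Bidirectional curve fitting used DMSO as negative control and activity baseline.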
(In an ELISA, binding on a coated surface is turned into a signal by an enzyme label.)

Assay [16] can be described thus: BSK_4H_Eotaxin3: BioMAP Diversity Plus: 4H Assay for Eotaxin 3 Biomarker Activity (AID 2283000). As to conditions: primary human endothelial cells (HUVEC); actives raise or lower the signal. The method in brief: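 Readout is Eotaxin-3 (CCL26) level by ELISA in primary human umbilical vein endothelial cells harvested 24 h after chemical exposure; activity fitted in both directions against DMSO control.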

Read-out in assay [17]: Intercellular Adhesion Molecule 1 (ICAM1), ICAM1 (gene 3383)
Nature of the assay: BSK_3C_ICAM1: BioMAP Diversity Plus: 3C Assay for Intercellular Adhesion Molecule 1 (ICAM1) Biomarker Activity (AID 2283003). As to conditions: primary human endothelial cells (HUVEC); actives raise or lower the signal. The procedure, abridged: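 Primary human umbilical vein endothelial cells in the BioMAP 3C system were exposed to chemicals for 24 h, then ICAM-1 was quantified by ELISA. Activity was fitted bidirectionally against the DMSO negative control baseline.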

Assay [18] is described as follows: BSK_3C_Proliferation: Cell Proliferation Assessment in the BioMAP Diversity Plus: 3C Assay (AID 2283006).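 Also: potency may reflect either rise or fall in cell number versus DMSO.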 As to conditions: primary human endothelial cells (HUVEC). The method in brief: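 Human umbilical vein endothelial cells were grown sub-confluent and exposed to chemical for 48 h, then fixed with 10% TCA and stained with 0.1% sulforhodamine B; absorbance at 560 nm gave relative cell number, fitted bidirectionally against DMSO baseline.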

Records with an inconclusive call do not appear. Calls of active or inactive are those of the source. The calls were made as follows, unless noted: active = hit-call score of the fitted dose curve at least 0.9, where 1 is the maximum; inactive = score below 0.9.

Chain of Myc proto-oncogene protein (Homo sapiens) (P01106 whole entry, looked up): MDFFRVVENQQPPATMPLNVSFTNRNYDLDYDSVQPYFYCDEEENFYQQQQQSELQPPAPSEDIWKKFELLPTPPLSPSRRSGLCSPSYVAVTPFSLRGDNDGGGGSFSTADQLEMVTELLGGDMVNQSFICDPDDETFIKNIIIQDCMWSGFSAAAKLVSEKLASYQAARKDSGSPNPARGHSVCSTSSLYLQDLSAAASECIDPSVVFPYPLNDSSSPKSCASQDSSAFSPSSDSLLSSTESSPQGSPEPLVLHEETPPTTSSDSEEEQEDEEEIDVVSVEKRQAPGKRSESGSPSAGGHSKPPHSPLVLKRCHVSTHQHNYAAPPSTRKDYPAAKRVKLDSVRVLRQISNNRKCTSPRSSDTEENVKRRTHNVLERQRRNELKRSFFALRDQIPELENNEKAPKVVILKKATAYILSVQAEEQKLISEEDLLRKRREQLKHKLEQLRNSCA
Chain of human RAR-related Orphan Receptor gamma (RORg), RORC (gene 6097) (P51449 whole entry, looked up, the tested form may be a part): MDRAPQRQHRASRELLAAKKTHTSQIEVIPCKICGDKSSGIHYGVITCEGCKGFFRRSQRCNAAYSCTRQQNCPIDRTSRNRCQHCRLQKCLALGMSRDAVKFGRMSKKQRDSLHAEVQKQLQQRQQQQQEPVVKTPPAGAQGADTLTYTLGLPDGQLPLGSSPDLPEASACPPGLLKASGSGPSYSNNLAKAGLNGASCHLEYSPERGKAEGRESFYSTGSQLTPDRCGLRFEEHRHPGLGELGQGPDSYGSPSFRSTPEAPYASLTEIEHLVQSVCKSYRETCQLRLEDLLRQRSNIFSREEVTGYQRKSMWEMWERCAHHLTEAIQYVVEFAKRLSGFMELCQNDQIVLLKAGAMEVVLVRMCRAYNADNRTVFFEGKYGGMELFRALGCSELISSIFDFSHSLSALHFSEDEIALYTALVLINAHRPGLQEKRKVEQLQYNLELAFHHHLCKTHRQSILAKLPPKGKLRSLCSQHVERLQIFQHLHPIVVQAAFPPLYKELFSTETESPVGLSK
Chain of Cellular tumor antigen p53 (Homo sapiens) (P04637 whole entry, looked up): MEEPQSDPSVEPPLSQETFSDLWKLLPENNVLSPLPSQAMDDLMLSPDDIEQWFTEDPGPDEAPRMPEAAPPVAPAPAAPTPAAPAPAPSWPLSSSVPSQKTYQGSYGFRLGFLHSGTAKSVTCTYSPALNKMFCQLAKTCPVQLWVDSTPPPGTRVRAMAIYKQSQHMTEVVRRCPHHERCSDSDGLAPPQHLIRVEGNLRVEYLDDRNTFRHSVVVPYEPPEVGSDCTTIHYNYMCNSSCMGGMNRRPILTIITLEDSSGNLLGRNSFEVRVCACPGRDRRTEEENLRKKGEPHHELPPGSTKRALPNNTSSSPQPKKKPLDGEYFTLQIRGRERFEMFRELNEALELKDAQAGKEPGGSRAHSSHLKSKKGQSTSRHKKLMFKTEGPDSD
Chain of human Peroxisome Proliferator-activated Receptor alpha (PPARa), PPARA (gene 5465) (Q07869 whole entry, looked up, the tested form may be a part): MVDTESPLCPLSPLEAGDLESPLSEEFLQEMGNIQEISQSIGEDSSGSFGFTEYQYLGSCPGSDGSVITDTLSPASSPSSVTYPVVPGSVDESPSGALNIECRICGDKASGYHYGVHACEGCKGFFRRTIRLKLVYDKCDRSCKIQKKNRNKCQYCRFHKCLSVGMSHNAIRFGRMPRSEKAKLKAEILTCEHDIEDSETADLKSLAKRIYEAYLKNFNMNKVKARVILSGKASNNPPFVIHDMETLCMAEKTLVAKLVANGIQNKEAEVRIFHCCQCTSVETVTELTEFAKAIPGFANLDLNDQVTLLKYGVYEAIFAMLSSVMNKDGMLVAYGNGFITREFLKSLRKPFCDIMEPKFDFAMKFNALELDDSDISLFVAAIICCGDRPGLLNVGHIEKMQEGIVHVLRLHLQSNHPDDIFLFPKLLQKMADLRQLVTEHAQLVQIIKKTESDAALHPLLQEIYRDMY
Chain of Nuclear receptor subfamily 1 group I member 2 (Homo sapiens) (O75469 whole entry, looked up, the tested form may be a part): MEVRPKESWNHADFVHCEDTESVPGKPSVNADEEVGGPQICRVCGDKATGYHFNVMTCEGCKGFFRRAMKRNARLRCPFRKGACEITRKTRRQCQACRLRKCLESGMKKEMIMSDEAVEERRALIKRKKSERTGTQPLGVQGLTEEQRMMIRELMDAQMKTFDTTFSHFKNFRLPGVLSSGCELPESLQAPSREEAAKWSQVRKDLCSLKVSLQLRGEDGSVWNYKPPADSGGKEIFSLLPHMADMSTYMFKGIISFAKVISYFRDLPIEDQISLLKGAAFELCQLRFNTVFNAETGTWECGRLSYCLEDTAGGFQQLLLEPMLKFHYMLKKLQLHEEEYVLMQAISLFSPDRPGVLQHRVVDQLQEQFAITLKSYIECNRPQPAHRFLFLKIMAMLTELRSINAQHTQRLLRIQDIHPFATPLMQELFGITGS
Chain of human Peroxisome Proliferator-activated Receptor delta (PPARd), PPARD (gene 5467) (Q03181 whole entry, looked up, the tested form may be a part): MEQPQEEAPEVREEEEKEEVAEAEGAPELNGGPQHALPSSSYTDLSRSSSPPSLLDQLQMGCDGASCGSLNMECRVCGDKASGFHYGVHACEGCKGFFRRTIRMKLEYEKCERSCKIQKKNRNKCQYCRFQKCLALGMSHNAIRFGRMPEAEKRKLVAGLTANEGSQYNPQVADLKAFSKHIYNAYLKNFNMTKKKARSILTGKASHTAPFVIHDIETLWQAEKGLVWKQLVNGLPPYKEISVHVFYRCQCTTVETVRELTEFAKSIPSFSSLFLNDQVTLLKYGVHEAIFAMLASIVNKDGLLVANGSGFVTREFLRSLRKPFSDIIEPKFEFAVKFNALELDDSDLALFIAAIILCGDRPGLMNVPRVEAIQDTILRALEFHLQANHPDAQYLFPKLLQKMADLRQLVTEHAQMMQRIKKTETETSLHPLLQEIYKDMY
Chain of Peroxisome proliferator-activated receptor gamma (Homo sapiens) (P37231 whole entry, looked up): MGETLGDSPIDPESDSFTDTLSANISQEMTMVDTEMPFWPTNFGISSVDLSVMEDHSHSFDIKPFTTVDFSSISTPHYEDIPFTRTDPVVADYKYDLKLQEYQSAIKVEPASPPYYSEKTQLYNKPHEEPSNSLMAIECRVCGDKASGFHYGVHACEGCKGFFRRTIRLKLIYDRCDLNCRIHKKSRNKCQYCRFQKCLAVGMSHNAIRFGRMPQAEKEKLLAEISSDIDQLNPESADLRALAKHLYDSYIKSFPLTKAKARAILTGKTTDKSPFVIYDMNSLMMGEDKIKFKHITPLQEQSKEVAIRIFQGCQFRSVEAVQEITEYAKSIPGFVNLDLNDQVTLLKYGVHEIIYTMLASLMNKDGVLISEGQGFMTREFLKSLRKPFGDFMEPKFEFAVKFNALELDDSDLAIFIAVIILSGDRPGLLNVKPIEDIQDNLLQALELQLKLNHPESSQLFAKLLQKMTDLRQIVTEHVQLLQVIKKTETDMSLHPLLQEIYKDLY
Chain of human RAR-related Orphan Receptor beta (RORb), RORB (gene 6096) (Q92753 whole entry, looked up, the tested form may be a part): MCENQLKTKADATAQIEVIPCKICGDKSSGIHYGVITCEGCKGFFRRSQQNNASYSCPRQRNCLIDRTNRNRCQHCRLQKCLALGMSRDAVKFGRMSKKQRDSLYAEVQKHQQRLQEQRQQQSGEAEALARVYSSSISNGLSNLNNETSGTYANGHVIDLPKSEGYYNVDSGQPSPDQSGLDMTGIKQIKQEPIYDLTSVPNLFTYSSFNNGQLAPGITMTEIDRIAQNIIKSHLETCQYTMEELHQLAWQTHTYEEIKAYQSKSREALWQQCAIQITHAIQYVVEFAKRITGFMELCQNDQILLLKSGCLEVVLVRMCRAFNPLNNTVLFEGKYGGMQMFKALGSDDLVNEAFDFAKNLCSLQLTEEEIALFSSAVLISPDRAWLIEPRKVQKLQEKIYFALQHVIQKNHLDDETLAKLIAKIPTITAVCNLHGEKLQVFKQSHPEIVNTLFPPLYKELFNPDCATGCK
Chain of human Retinoic Acid Receptor gamma (RARg), RARG (gene 5916) (P13631 whole entry, looked up, the tested form may be a part): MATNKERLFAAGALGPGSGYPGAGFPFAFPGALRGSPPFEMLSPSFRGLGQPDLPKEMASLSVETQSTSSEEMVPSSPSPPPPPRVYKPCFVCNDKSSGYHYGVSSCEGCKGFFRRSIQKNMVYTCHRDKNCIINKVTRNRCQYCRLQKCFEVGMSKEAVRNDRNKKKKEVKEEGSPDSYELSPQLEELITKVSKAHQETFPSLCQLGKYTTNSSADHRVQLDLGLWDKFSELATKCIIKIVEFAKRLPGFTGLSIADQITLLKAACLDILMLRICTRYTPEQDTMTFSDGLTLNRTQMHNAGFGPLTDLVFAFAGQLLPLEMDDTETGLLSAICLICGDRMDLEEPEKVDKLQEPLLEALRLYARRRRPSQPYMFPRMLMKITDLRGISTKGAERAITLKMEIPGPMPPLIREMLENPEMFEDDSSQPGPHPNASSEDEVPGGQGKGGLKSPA

On to `C=CC(C)(CCC=C(C)C)OC(=O)CC(C)C` (centres undefined), for which the call in assay [1], in assay [2], in assay [3] and in [5] was inactive. The concentration at half-maximal activity (AC50) in [4] was 100 µM (active); in assay [6], 11.8 µM (active).

`OCCCS`: the compound was called inactive in assay [1], in [2], in assay [3], in assay [5], in assay [7] and in assay [8]. In addition, in [9], the compound was called inactive.

With `CC(C)COC(=O)C=Cc1ccccc1`, the compound was called inactive in [1], in [2], in assay [3], in assay [7], in assay [10] and in [11]. In assay [12], the compound was called inactive. In addition, the results for the AC50 in assay [4] and in [6] were 18.4 µM (active) and 29.4 µM (active), respectively.

As for `CC(C)c1ccc2cc(C(C)C)ccc2c1`, the call in [1], in assay [2], in [3], in [5], in assay [8] and in assay [12] was inactive. The AC50 in assay [4] is 100 µM (active); in assay [6], 7.42 µM (active).

As to `C1=CCCC1`, the result in [1], in assay [2], in assay [3], in assay [5], in assay [7] and in [10] was inactive. Moreover, the compound was called inactive in [6], in assay [13] and in assay [9].

As to `NC(=O)N=NC(N)=O`, the compound was called inactive in assay [1], in assay [2], in assay [3], in [5], in [7] and in assay [10]. The compound was classed as inactive in assay [11], in assay [8], in [6] and in [9].

Regarding `CCCCC/C=C\C/C=C\CCCCCCCC(=O)OC`, the compound was classed as inactive in assay [1], in assay [2] and in assay [9]. Further, the AC50 was 37 µM (active) in [3]; 32.5 µM (active) in assay [4]; 180 µM (active) in assay [7]; 33.7 µM (active) in assay [14]; 30 µM (active) in assay [15]; 34 µM (active) in [16]. Besides, the AC50 in assay [10] was 32 µM (active); in [11], 100 µM (active); in [17] it was 32.7 µM (active); in assay [18] it was 27.1 µM (active); in [8], 4.68 µM (active); in assay [6], 47.6 µM (active).
